In PubChem BioAssay (Tox21):
Results filed as inconclusive are left out. Activity calls are given as the source filed them. Unless noted, the call rests on the fitted dose curve; in most records, active means well fitted curve in the direction sought with a large enough effect in the repeat runs; inconclusive means weak or mixed curves; inactive means no such curve, though single readings can be large; an effect the other way counts as inactive or inconclusive. Residues, ends and D or L forms follow the SMILES beside them.

What was measured:
[1] = qHTS assay to test for compound auto fluorescence at 535 nm (green) in HEK293 cells (AID 720680)
[2] = qHTS assay to test for compound auto fluorescence at 460 nm (blue) in HEK293 cell free culture (AID 720681)
Method in brief: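 Test compounds were pinned into cell-free culture medium (DMEM with 10% FBS) and fluorescence was read directly at Ex/Em 405/460 nm. Signals were expressed as fluorescence equivalents of triamterene, with DMSO vehicle as control.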

[3] = qHTS assay to test for compound auto fluorescence at 535 nm (green) in HEK293 cell free culture (AID 720682)
Method in brief: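 Compounds were pin-transferred into cell-free DMEM with 10% FBS, and green fluorescence was read at excitation 485 nm and emission 535 nm. Intensities were expressed as fluorescein-equivalent values.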

[4] = qHTS assay to test for compound auto fluorescence at 590 nm (red) in HEK293 cell free culture (AID 720683)
Method in brief: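 Tox21 10K library compounds were pinned into cell-free DMEM with 10% FBS and fluorescence was read at excitation 540 nm. Activity is expressed as Rose Bengal sodium equivalency.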

[5] = qHTS assay to test for compound auto fluorescence at 590 nm (red) in HepG2 cell free culture (AID 720684)
Method in brief: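 Measured in medium alone (MEM containing 10% FBS) following pintool addition of compound; emission at 590 nm with 540 nm excitation, referenced to Rose Bengal sodium.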

[6] = qHTS assay to test for compound auto fluorescence at 460 nm (blue) in HepG2 cell free culture (AID 720685)
Method in brief: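 Compound (23 nL) or DMSO pinned into cell-free MEM with 10% FBS; blue fluorescence read at 405/460 nm excitation/emission, expressed as auto-fluorescence equivalency to triamterene.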

[7] = qHTS assay to test for compound auto fluorescence at 535 nm (green) in HepG2 cell free culture (AID 720686)
[8] = qHTS assay to test for compound auto fluorescence at 460 nm (blue) in HepG2 cells (AID 720687)
Method in brief: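 Cells (2,000/well in MEM with 10% FBS) attached overnight at 37 C, then were exposed to compound or DMSO for 1 hr at 37 C, 5% CO2. Fluorescence read at Ex/Em 405/460 nm, expressed as triamterene-equivalent signal.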

[9] = target: Glucocorticoid receptor (Homo sapiens) (UniProt P04150); experiment: qHTS assay to identify small molecule agonists of the glucocorticoid receptor (GR) signaling pathway (AID 720691; active means well fitted activation curve with a large enough effect in the signal ratio in the repeat runs, not every such curve was filed as active; the % refers to the signal ratio); conditions: GR-bla HeLa, beta-lactamase reporter ratio, 18 h; activation: at 62.4 µM (top of the series)
Method in brief: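 Beta-lactamase reporter activity, read as fluorescence intensity, was measured in GR-bla HeLa cells exposed to compounds for 18 h at 37 C and then loaded with LiveBLAzer B/G FRET substrate for 2 h at room temperature.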

[10] = target: Glucocorticoid receptor (Homo sapiens) (UniProt P04150); experiment: qHTS assay to identify small molecule antagonists of the glucocorticoid receptor (GR) signaling pathway (AID 720692; active means well fitted inhibition curve with a large enough effect in the signal ratio in the repeat runs, not every such curve was filed as active; the % refers to the signal ratio)
Method in brief: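 Fluorescence from cleaved LiveBLAzer B/G FRET substrate reports GRE-driven beta-lactamase in HeLa cells; compounds are tested against 5 nM dexamethasone (final) over 18 h at 37 C, substrate incubation 2 h at room temperature.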

[11] = qHTS assay to identify small molecule antagonists of the glucocorticoid receptor (GR) signaling pathway - cell viability counter screen (AID 720693); further: nearly all actives have a fitted effect of over 55% in size
[12] = qHTS assay for identifying genotoxic compounds that show differential cytotoxicity against isogenic chicken DT40 cell lines with known DNA damage response pathways - wild type cell line (AID 743012); further: nearly all actives have a fitted effect of over 60% in size
Method in brief: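 Quantitative HTS on parental DT40 cells: 40 h compound treatment at 37 C/5% CO2, with viability then determined by CellTiter-Glo luminescence. Values serve as the DNA repair-proficient reference for differential cytotoxicity.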

[13] = qHTS assay for identifying genotoxic compounds that show differential cytotoxicity against isogenic chicken DT40 cell lines with known DNA damage response pathways - Rev3 mutant cell line (AID 743014); further: nearly all actives have a fitted effect of over 55% in size
[14] = qHTS assay for identifying genotoxic compounds that show differential cytotoxicity against isogenic chicken DT40 cell lines with known DNA damage response pathways - Rad54/Ku70 mutant cell line (AID 743015); further: nearly all actives have a fitted effect of over 60% in size
[15] = qHTS assay to identify small molecule antagonists of the androgen receptor (AR) signaling pathway - cell viability counter screen (AID 743033; further: nearly all actives have a fitted effect of over 45% in size)
[16] = qHTS assay to identify small molecule antagonists of the androgen receptor (AR) signaling pathway using the MDA cell line - cell viability counter screen (AID 743041; further: nearly all actives have a fitted effect of over 45% in size)
Method in brief: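 Viability counter screen run alongside the AR antagonist reporter: cells seeded 5 h before compound, R1881 added, 16 h incubation at 37C without CO2, fluorescent CellTiter-Fluor signal quantified.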

[17] = target: Androgen receptor (Homo sapiens) (UniProt P10275); experiment: qHTS assay to identify small molecule antagonists of the androgen receptor (AR) signaling pathway (AID 743035; active means well fitted inhibition curve with a large enough effect in the signal ratio in the repeat runs, not every such curve was filed as active; the % refers to the signal ratio)
Method in brief: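 Cell line: GeneBLAzer AR-UAS-bla GripTite (HEK293). Stimulus: R1881 added after compound. Exposure: 16 h, 37C, 5% CO2. Readout: LiveBLAzer B/G FRET fluorescence after 2 h at room temperature.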

[18] = target: Androgen receptor (Homo sapiens) (UniProt P10275); experiment: qHTS assay to identify small molecule agonists of the androgen receptor (AR) signaling pathway (AID 743036; active means well fitted activation curve with a large enough effect in the signal ratio in the repeat runs, with a control signal flat, not every such curve was filed as active; the % refers to the signal ratio)
Method in brief: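 Activation was read as beta-lactamase FRET signal from LiveBLAzer B/G substrate, added for 2 h at room temperature. Before that, GeneBLAzer AR-UAS-bla GripTite (HEK293) cells had 16 h compound exposure at 37C.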

[19] = target: Androgen receptor (Homo sapiens) (UniProt P10275); experiment: qHTS assay to identify small molecule agonists of the androgen receptor (AR) signaling pathway using the MDA cell line (AID 743040; further: nearly all actives have a fitted effect of over 20% in size)
Method in brief: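 Luminescence from ONE-Glo, read after 30 min at room temperature, reflects MMTV-driven luciferase in MDA-kb2 cells (AR- and GR-responsive). Treatment lasted 16 h at 37C, 0% CO2.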

[20] = target: Androgen receptor (Homo sapiens) (UniProt P10275); experiment: qHTS assay to identify small molecule antagonists of the androgen receptor (AR) signaling pathway using the MDA cell line (AID 743042; further: nearly all actives have a fitted effect of over 55% in size)
Method in brief: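 MDA-kb2 cells (human breast carcinoma, stably carrying an MMTV-luciferase reporter responsive to AR and GR) were plated at 3,000 cells/well and preincubated 5 hr at 37C, then given compound plus R1881 agonist for 16 h. ONE-Glo luminescence was read.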

Measured: Potency

Androgen receptor (Homo sapiens), sequence (P10275 whole entry, looked up): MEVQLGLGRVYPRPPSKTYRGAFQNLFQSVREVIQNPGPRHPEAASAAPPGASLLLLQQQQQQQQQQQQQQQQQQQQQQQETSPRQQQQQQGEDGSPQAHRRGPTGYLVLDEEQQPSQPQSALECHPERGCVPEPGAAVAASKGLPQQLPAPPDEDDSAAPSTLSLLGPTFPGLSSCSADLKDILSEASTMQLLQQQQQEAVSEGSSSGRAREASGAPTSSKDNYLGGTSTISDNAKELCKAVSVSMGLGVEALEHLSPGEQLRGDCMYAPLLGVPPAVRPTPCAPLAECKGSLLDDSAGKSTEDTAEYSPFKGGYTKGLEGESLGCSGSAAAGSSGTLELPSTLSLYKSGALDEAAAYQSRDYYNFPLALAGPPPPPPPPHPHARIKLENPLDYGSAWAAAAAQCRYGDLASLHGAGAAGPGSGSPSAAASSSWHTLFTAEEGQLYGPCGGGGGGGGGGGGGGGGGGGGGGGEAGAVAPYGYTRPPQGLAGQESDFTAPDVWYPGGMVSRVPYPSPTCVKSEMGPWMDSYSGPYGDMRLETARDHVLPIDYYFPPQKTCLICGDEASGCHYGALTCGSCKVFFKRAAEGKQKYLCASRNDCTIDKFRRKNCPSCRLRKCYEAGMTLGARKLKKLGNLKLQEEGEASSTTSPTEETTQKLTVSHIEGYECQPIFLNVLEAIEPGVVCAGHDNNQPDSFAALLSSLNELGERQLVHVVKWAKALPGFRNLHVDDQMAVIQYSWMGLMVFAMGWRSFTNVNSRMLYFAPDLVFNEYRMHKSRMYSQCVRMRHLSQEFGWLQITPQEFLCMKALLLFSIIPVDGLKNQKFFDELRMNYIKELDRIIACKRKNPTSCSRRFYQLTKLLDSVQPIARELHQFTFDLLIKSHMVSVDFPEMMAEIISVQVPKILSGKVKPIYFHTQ
Glucocorticoid receptor (Homo sapiens), sequence (P04150 whole entry, looked up): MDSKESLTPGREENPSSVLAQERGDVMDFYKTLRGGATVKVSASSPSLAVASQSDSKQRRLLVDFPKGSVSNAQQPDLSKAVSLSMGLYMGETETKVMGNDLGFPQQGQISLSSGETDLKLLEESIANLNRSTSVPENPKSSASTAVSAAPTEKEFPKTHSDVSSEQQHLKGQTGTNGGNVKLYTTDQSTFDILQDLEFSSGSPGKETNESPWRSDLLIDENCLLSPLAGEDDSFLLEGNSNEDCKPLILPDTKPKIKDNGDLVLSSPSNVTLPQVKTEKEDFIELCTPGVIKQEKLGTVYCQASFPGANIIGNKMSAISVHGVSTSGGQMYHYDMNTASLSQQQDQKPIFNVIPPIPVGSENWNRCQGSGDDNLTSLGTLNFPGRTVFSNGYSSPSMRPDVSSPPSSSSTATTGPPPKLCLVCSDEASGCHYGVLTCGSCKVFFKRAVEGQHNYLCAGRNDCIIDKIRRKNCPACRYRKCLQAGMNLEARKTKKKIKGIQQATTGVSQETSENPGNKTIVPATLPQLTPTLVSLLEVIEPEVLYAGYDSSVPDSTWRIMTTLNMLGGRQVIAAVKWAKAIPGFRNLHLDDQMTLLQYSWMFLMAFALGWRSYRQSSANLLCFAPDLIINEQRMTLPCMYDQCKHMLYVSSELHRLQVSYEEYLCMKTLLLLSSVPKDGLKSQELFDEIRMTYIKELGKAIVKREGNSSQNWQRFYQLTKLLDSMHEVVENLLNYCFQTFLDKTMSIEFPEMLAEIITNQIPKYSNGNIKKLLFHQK

CCN(CC)C(=O)c1cccnc1
not listed: [17] | [18] | [19] | [20]
inactive: all other assays above

CNC(=O)OCc1cccc(COC(=O)NC)n1
not listed: [17] | [18] | [19] | [20]
inactive: all other assays above

CNCC(=O)N[C@@H](CCCN=C(N)N)C(=O)N[C@H](C(=O)N[C@@H](Cc1ccc(O)cc1)C(=O)N[C@H](C(=O)N[C@@H](Cc1cnc[nH]1)C(=O)N1CCC[C@H]1C(=O)N[C@@H](C)C(=O)O)C(C)C)C(C)C
not listed: [17] | [18] | [19] | [20]
inactive: all other assays above

CC(C)(Oc1ccc(C2CCCc3ccccc32)cc1)C(=O)O (stereo not given)
inactive: all assays above

CC(C)[C@H](NC(=O)[C@H](CC(=O)O)NC(=O)[C@H](CCCCN)NC(=O)[C@@H](N)CCCN=C(N)N)C(=O)N[C@@H](Cc1ccc(O)cc1)C(=O)O (H-RKDVY-OH)
not listed: [13] | [16] | [17] | [18] | [19] | [20]
inactive: all other assays above

CC(=O)N(C)C
inactive: [1] | [2] | [3] | [4] | [5] | [6] | [7] | [8]
